Data from ChEMBL document CHEMBL4513216, “Probing the Open Global Health Chemical Diversity Library for Multistage-Active Starting Points for Next-Generation Antimalarials” (ACS Infect Dis, 2020).
Hit rate of the full screen: of about 69,000 compounds, about 8,600 (12%) showed an effect of 50% or more. This is one part of a sample in which strong results are shown more often than they occur.

tested on: Plasmodium berghei; experiment: Screen against P. berghei liver stage (PbLuc), transformed with Luciferase, at 10uM; format: functional, HepG2; settings: tested at 10 uM

Compound	INHIBITION [%]
COc1ccc(C)cc1C(C(=O)O)N1CCN(Cc2ccccn2)CC1 (stereo not drawn)	26.7
N#Cc1cccc(NS(=O)(=O)c2ccc(C(=O)O)cc2F)c1	45.7
Cc1noc(CS(=O)(=O)CC(=O)NC(C)c2ccccc2)n1 (stereo not drawn)	31.2
Cc1ccc(C(=O)N2C[C@@H]3OCCN(CCN4CCCC4)[C@@H]3C2)cn1	19.9
O=c1[nH]c(NCc2cccc(OC(F)F)c2)nc2c1CCNC2	88
CS(=O)(=O)NCC1CCCCN1C(=O)Nc1cccnc1N1CCCC1 (stereo not drawn)	34.7
O=C(C1COCCO1)N1CCN(CC(F)(F)F)c2ccccc21 (stereo not drawn)	-8.22
CCOCCC(=O)Nc1cc(C(N)=O)ccc1N1CCCC(C)C1 (stereo not drawn)	73
Cc1noc(C)c1CN1CCO[C@H]2CN(Cc3ccc(F)cc3)C[C@H]21	49.2
CCc1nsc(N2CCCN(CC(=O)N(C)C3CC3)CC2)n1	39.3
CCn1cc(-c2cc(-c3cc(CN(C)C)cs3)nc(N)c2C#N)c(C)n1	76.6
COCCNS(=O)(=O)c1c(C)sc2ccccc12	-35
CCOCCN1CCN(Cc2cccc(C(=O)N(C)C)c2)CC1C (stereo not drawn)	-9.37
Cc1nc(CC(=O)N2CCCCC2Cn2cccn2)cs1 (stereo not drawn)	7.08
CN1CCc2onc(CNc3ncccn3)c2C1	19.5
C[C@@]1(O)CCN(Cc2cc[nH]n2)C[C@H]1Oc1cccc(F)c1	66.4
O=C(Nc1cccnc1)C1Cc2nc(-c3ccsc3)sc2N1CC1CC1 (stereo not drawn)	60.9
Cn1cc2c(n1)C(CNC1CCOCC1)OCC2 (stereo not drawn)	4.02
O=C(c1ccc(S(=O)(=O)NCc2ccon2)cc1)N1CCCCCC1	-6.21
CN(C)C1(CNC(=O)c2c(O)cc(Cl)cc2Cl)CCOCC1	54.8
NC(=O)C(c1ccc(F)cc1)N1CCN(CCO)CC1 (stereo not drawn)	56.9
Cc1cc(-c2nc(-c3c(C)ncc4c3CCNC4)no2)nc(C)n1	33.7
CC(=O)N1CCC(c2nnc3ccc(C(=O)NCC(C)C)cn23)C1 (stereo not drawn)	51.2
CN(C)Cc1ccnc(C2CN(CCc3ccccc3)CCO2)n1 (stereo not drawn)	17.4
CCc1noc(CN2CCN(c3nccs3)CC2)n1	19.5
CN(Cc1cccnc1)c1nc(-c2ccccn2)nc2c1CCNCC2	-10.8
COc1nc2cc(C)ccc2cc1CN(C)Cc1cc(C)[nH]n1	36.1

Compound	INHIBITION [%]
CCOCCCNC(=O)C1(C)CCC(=O)N1c1cc(OC)ccc1OC (stereo not drawn)	28.3
Cn1c(=O)[nH]c(=O)n2c(CC(=O)Nc3ccccc3)cnc12	32.5
c1nn(C2CCCCC2)cc1-c1cncn1CCCN1CCCCC1	18.75
CC(=O)c1ccc(-n2c(C)cn(CCS(C)(=O)=O)c2=O)cc1	55.6
Cc1c(C(=O)NCC(C)C)nnn1-c1cccc2c1CCN(C)C2	56.1
CCc1ccc(S(=O)(=O)N2CC3(COC(C)(C)OC3)C2)s1	42.7
O=C(c1ncccn1)N1C[C@H]2CCC[C@@]2(COCC2CCOCC2)C1	0
Cc1csc2c(N3CCC(NCCc4ccnn4C)CC3)ncnc12	53.6
OCC1CCC2(CC1)CN(Cc1ccccn1)Cc1ccccc1O2 (stereo not drawn)	21
COc1ccccc1OC1CCN(c2nc(N)nc3[nH]cnc23)CC1	-18.8
Cc1ccc(N2C[C@@H]3OCCN(CC4CC4)[C@@H]3C2)nn1	35.5
CC(C)CN1C[C@H]2CCN(c3ncccn3)CC[C@H]2S1(=O)=O	-14.9
O=C(CN1CCCC1Cn1cncn1)Nc1nncs1 (stereo not drawn)	-8.66
Cc1ccc(C(O)CNC(=O)Nc2cc(C)nn2C)cc1 (stereo not drawn)	-11.735
COC(=O)N1CCc2ccccc2C1C(=O)NCc1nc(C)no1 (stereo not drawn)	43.4
c1cc2c(cc1CN1CC[C@H]3CO[C@H](CN4CCCC4)[C@H]3C1)OCO2	10.5
CCOCc1nc2c(c(N3CCCn4nc(C)cc4C3)n1)CCNCC2	34.9
O=C(c1ccco1)N1C[C@@H]2CCN(c3cccnc3)C[C@@H]2C1	90.5
O=C(CNCc1ccccc1Cn1cccn1)Nc1cnccn1	38.5
CC(C)N1CCC(Nc2ccn(Cc3ccccn3)n2)C1=O (stereo not drawn)	38.7
OC1CCCN(Cc2ccnc(-c3cccnc3)n2)C1 (stereo not drawn)	19.6
O=C1NC(c2cnc(C3CCC3)s2)Nc2ccccc21 (stereo not drawn)	-90.1
CC1CN(C(=O)c2ccn(C)c(=O)c2)c2ccccc2NC1=O (stereo not drawn)	-24
CS(=O)(=O)N1CCO[C@H]2[C@@H](Oc3ncccc3F)CC[C@@H]21	32.2
CCn1nc(C)c2c1cnn2CCNS(C)(=O)=O	16.8
CC(C)c1noc(-c2ccc(NCCCN3CCCC(O)C3)nc2)n1 (stereo not drawn)	53
